Laboratory results published in PubChem BioAssay (NCI).
Compounds without any hit were thinned out: in the full panel of roughly 79,000, 15% have a hit. Cut-off read from the data, not from the text of the source: active = growth inhibition above about 70%; inactive = the rest.

Key:
[1] = NCI Yeast Anticancer Drug Screen. Data for the rad50 strain (AID 155);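 note: 0% = growth of vehicle-only cultures of the same strain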; conditions: S. cerevisiae rad50 strain growth inhibition; at 50.0 µM; stronger effect = higher value
Summary of the method: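 Cells are treated with compound, grown, and their growth is then scored against vehicle-only cultures of the same repair-deficient yeast strain.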

[2] = NCI Yeast Anticancer Drug Screen. Data for the mec2-1 strain (AID 157); conditions: S. cerevisiae mec2-1 strain, at 50.0 µM, stronger effect = higher value
Summary of the method: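 Vehicle-treated cultures served as reference for growth inhibition of compound-exposed mec2-1 yeast.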

[3] = NCI Yeast Anticancer Drug Screen. Data for the sgs1 mgt1 strain (AID 161);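 note: 0% = growth of cultures given vehicle only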; conditions: S. cerevisiae sgs1 mgt1 strain, at 50.0 µM, stronger effect = higher value
Summary of the method: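 Genetically altered yeast, compound exposure, growth inhibition relative to vehicle.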

[4] = NCI Yeast Anticancer Drug Screen. Data for the cln2 rad14 strain (AID 165);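 note: 0% = growth equal to vehicle treated cultures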; conditions: S. cerevisiae cln2 rad14 strain, at 50.0 µM, stronger effect = higher value
Summary of the method: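 Each compound was tested on cln2 rad14 yeast. Inhibition of growth was calculated against vehicle-exposed controls.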

[5] = NCI Yeast Anticancer Drug Screen. Data for the bub3 strain (AID 167); conditions: S. cerevisiae bub3 mutant strain, at 50.0 µM, stronger effect = higher value
Summary of the method: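 Part of a panel of yeast mutants defective in DNA damage repair or cell cycle regulation. Each strain is grown with compound, and inhibition is calculated relative to solvent-treated cultures.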

[6] = NCI Yeast Anticancer Drug Screen. Data for the mlh1 rad18 strain (AID 175); conditions: S. cerevisiae mlh1 rad18 strain growth inhibition; at 50.0 µM; stronger effect = higher value
Summary of the method: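 Vehicle-treated cultures served as the reference for growth inhibition in a yeast strain carrying DNA damage repair alterations exposed to each compound.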

Measured: growth inhibition

CCOC(=O)Nc1nc2ccn(C)c2s1
inactive: [1] 6.3% | [2] -6.9% | [3] 2.15% | [4] -6.4% | [5] 4.6% | [6] -8%

CCCCCc1c(Cl)nc(Cl)nc1Cl
inactive: [1] -14.2% | [2] 11.2% | [3] 12.3% | [4] -38.8% | [5] 26.9% | [6] -18.1%

C/C(=N/NC(N)=S)c1ccc[nH]1
inactive: [1] -18.1% | [2] -14.2% | [3] -3.75% | [4] 20.9% | [5] -39% | [6] -10.4%

CN=CN(C)c1c2ccccc2nc2ccccc12
inactive: [1] 5.6% | [2] -11.3% | [3] -5.05% | [4] 10.7% | [5] 9.75% | [6] -1.25%

OC1OC2COC(c3ccccc3)OC2C(O)C1O (stereo unspecified)
inactive: [1] 4% | [2] -14.5% | [3] 8.15% | [4] -3.35% | [5] -3.3% | [6] -20.9%

Cn1c2ccc(Br)cc2c2cc(Br)cc([N+](=O)[O-])c21
inactive: [1] 6.55% | [2] 5.05% | [3] 14.9% | [4] -4.95% | [5] -2.05% | [6] 15.3%

O=C(NNC(=O)Nc1ccccc1)Nc1ccccc1
inactive: [1] -0.8% | [2] -16.7% | [3] -0.95% | [4] -12.9% | [5] -3.2% | [6] -7%

S=C1CSc2c(cnc3ccccc23)N1
inactive: [1] -4.05% | [2] -6% | [3] 7% | [4] 18.8% | [5] 18.2% | [6] 6.95%

CCCCCCCCCCCCNC(C)C1=C(O)c2ccccc2C(=O)C1=O (stereo unspecified)
inactive: [1] 52.6% | [2] 20.3% | [3] 50% | [4] 25.9% | [5] 15% | [6] 44.9%

COc1cc2c3c(c1)CCCN3CCC2
inactive: [1] -40.6% | [2] -17% | [3] -20.5% | [4] -4.95% | [5] 13.2% | [6] -17.6%

CC1(C)OC(C(O)CO)C(C2COC(=S)O2)O1 (stereo unspecified)
inactive: [1] 1.45% | [2] 15.9% | [3] 8.45% | [4] 33.5% | [5] 12.6% | [6] -1.8%

CC12CCC[C@@](C)(C(=O)OC3OC(CO)C(O)C(O)C3O)[C@H]1CCC13CC4CC(OC4(CO)[C@H]1O)[C@@H]23 (stereo partly specified)
inactive: [1] -8.45% | [2] -26.1% | [3] -20.9% | [4] -18.8% | [5] -20.7% | [6] -17.9%

CC(Nc1ccc([N+](=O)[O-])cc1)S(=O)(=O)O (stereo unspecified)
inactive: [1] 7.4% | [2] -0.2% | [3] 13.4% | [4] 16.6% | [5] 12.4% | [6] 18.4%

COc1ccc(C(=O)N2CCCCC2)cc1
inactive: [1] -31.1% | [2] -15.8% | [3] -3.8% | [4] -26.6% | [5] -0.9% | [6] -12.2%

C/C(=N/NC(=S)N1CCCCCC1)c1ccccc1O
inactive: [1] -63.5% | [2] -40.4% | [3] 5.6% | [4] 45.4% | [5] -12.8% | [6] 34.8%

O=C(CSc1nc(-c2ccccc2)c(-c2ccccc2)[nH]1)NNC(=S)Nc1ccccc1
inactive: [1] 6.45% | [2] 0.5% | [3] -7.15% | [4] -26.3% | [5] 54.5% | [6] 3%

O=C1C=C(Oc2ccccc2)C(=O)C=C1Oc1ccccc1
inactive: [1] -8.15% | [2] -3.55% | [3] -27.1% | [4] -23.8% | [5] 14.3% | [6] -11.1%

CCc1nc2c(cnn2C)c(=O)n1-c1ccccc1
inactive: [1] -5% | [2] -6.35% | [3] -1.2% | [4] 3.9% | [5] 10.6% | [6] 7.55%

O=C(Nc1ccc(Cl)cc1C(F)(F)F)C(=O)C1CCCS1(=O)=O (stereo unspecified)
inactive: [1] -7.05% | [2] -10.9% | [3] -4.5% | [4] 12.9% | [5] -6.4% | [6] -8.8%

C=CCNc1ccc(Cl)cc1Cl
inactive: [1] -3.5% | [2] -6.25% | [3] -21.9% | [4] -54.4% | [5] -8.75% | [6] 12.6%

O=C1NC(=S)S/C1=C\c1ccc2c(c1)OCO2
inactive: [1] -22.1% | [2] -21.3% | [3] -4.8% | [4] -2% | [5] -8.05% | [6] -7.55%
